Consider 14 compounds from PubChem BioAssay.

Assay [1] is described as follows: inhibitors of TNFa-induced NFkB p65 translocation, primary screen, imaging, HUVEC, MLSMR starter and 10KST1 sets (AID 438;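 active = inhibition above 20% together with a positive visual image hit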;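 note: compound added about 3h40 before a 20 min TNFalpha stimulation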;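 for inhibition: signal is the nuclear over cytoplasmic p65 intensity ratio per well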). As to conditions: HUVEC TNFa-induced p65 nuclear translocation; cell count: measured here: nuclei count (cytotoxicity indicator), at 2.08 µM; inhibition: at 2 µM, stronger effect = higher value, 0% TNFa-plus-vehicle, 100% no-TNFa wells.
Assay [2] in a line: inhibitors of mutant huntingtin aggregation, primary screen, imaging, exon1htt(103Q)mCFP cells, high-content imaging (AID 483;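 active = visual image review flags a hit and inhibition of aggregation exceeds 20%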;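 note: compound exposure lasted 3 days before fixation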;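 for nuclei count: percent of the per-plate median nuclei count of sample wells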). Particulars: exon1htt(103Q)mCFP cell line, aggregate imaging, at 2 µM; inhibition of aggregation: stronger effect = higher value; nuclei count: measured here: cell count, toxicity.
A short description of assay [3]: inhibitors of E-selectin induction by TNFa, primary screen, imaging, HUVEC, immunofluorescence, MLSMR starter and 10KST1 sets (AID 487;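 active = visually confirmed hit in the image check and inhibition above 20%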;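 for inhibition: signal is fraction of cell area covered by stained E-selectin grains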;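 for nuclei count: 100% = median nuclei count of all wells on the same plate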). As to conditions: HUVEC TNFalpha-induced E-selectin immunofluorescence imaging, at 2 µM; inhibition: stronger effect = higher value; nuclei count: measured here: cell number, toxicity.
Assay [4] concerns the target Voltage-gated potassium channel subunit beta-2 (Rattus norvegicus) (UniProt P62483). The assay is described as follows: KvBeta enzyme negative modulators, primary screen, biochemical, NADPH fluorescence (AID 622;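 active = fluorescence slope higher than the sample average by over 3 SD, cut at about -0.22 in these data, passing the limit was not always enough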;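 note: slope of raw intensity against log time taken from 70 to 1610 s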). As to conditions: recombinant KvBeta, 4-cyanobenzaldehyde reduction, at 10 µM, stronger effect = higher value.
Assay [5] has the same target. In words: KvBeta positive modulators, primary screen, biochemical, NADPH fluorescence (AID 623;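 active = NADPH fluorescence slope more negative than the mean of all samples by about 3 SD, 99.7% confidence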;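 note: fluorescence intensity change per second fitted from 20 to 320 s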). As to conditions: Recombinant KvBeta, NADPH fluorescence decrease slope, 10 min; at 10 µM; stronger effect = lower value.
Assay [6] concerns the target Alpha-2C adrenergic receptor (Homo sapiens) (UniProt P18825). In words: modulators of alpha2C/GIRK thallium flux, primary screen, cell-based, HEK293 alpha2C/GIRK1/2 (AID 624;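 active = fluorescence slope after compound addition differing from the mean of all screened samples at 99.7% confidence, in either direction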;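 note: slope of fluorescence ratio to pre-addition baseline per second over 15 to 24 s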). Particulars: thallium flux BTC fluorescence, at 10 µM, actives lie on both sides.
Assay [7] can be described thus: inhibitors of Sendai virus-induced IRF3 signaling, primary screen, TLR/RLR signaling modifier project, cell-based, Sendai virus stimulus, luciferase, 10K MLSCN set (AID 602276;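 active = inhibition at or above 50% at 10 µM; inactive = inhibition below 50%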;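 note: firefly luciferase from ISG56 promoter only with Renilla not read in this screen; 0% = Sendai virus plus DMSO and 100% = medium plus DMSO without virus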). Particulars: HEK293 RL24 IRF3 luciferase reporter, at 10 µM, stronger effect = higher value. For orientation: A reporter such as luciferase makes a cellular process visible.
A short description of assay [8]: inhibitors of poly I:C-induced TLR3 signaling, primary screen, cell-based, poly I:C stimulus, luciferase, 10K MLSCN set (AID 602277). As to conditions: HEK293-TLR3 RL24 IRF3 luciferase reporter, at 10 µM, stronger effect = higher value.

Molecules are shown by their SMILES. The source made the active and inactive calls.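 Rule for the calls, unless noted: active = inhibition of the reporter signal at or above 50%; inactive = inhibition below 50%.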

Sequence of Voltage-gated potassium channel subunit beta-2 (Rattus norvegicus) (P62483 whole entry, looked up): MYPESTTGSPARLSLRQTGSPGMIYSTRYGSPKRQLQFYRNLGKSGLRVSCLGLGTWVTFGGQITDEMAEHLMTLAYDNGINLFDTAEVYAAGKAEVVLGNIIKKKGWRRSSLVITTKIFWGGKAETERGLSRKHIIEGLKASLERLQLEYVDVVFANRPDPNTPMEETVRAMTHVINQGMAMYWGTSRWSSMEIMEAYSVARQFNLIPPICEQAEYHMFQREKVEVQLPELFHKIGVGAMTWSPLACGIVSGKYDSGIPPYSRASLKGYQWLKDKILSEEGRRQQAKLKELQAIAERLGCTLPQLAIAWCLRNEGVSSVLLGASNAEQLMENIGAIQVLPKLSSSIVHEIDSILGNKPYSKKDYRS
Sequence of Alpha-2C adrenergic receptor (Homo sapiens) (P18825 whole entry, looked up): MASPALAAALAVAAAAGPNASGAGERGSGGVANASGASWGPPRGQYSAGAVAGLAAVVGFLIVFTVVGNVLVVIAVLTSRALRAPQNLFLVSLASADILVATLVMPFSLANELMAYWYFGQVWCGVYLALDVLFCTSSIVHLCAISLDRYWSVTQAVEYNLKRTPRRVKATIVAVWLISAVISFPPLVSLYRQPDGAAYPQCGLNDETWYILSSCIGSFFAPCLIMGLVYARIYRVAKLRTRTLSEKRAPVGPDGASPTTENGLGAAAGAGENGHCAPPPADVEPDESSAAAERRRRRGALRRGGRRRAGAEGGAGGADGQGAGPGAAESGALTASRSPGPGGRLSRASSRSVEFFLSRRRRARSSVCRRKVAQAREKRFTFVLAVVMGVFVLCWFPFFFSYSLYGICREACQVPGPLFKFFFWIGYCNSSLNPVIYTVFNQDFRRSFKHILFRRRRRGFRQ

For `CCCSc1nc2c(cnn2-c2ccc(C)cc2)c(=O)[nH]1`, in assay [1], the cell count is 671. Besides, the inhibition (usually the change of the read-out against control, counted positive when it falls) is -5.8% (inactive) in assay [1], -17.4% (inactive) in assay [3], -9.65% (inactive) in assay [7] and 10.6% (inactive) in assay [8]. The inhibition of aggregation in assay [2] is -5.9% (inactive). The nuclei count in assay [2] amounted to 115%; in assay [3], 113%. In assay [4], the fluorescence slope is -0.545 (inactive). Further, in assay [5], the NADPH fluorescence slope was -5.2e-06 (inactive). In addition, the slope in assay [6] is 0.0075 (inactive).
Regarding `COc1cc(C)nc(N2CCCC(C(=O)Nc3cccc(Cl)c3Cl)C2)n1` (centres undefined), in assay [1], the cell count was determined as 395. Besides, the inhibition in assay [1] was 3.6% (inactive); in assay [3], -0.7% (inactive); in assay [7] it was 4.19% (inactive); in assay [8], 21.4% (inactive). The inhibition of aggregation in assay [2] is -14.9% (inactive). The nuclei count came out at 109% in assay [2] and 103% in assay [3]. In addition, the fluorescence slope in assay [4] was -0.467 (inactive). The NADPH fluorescence slope in assay [5] is -2.4e-05 (inactive). Besides, the slope in assay [6] is 0.00338 (inactive).
`COC(=O)C(C)Sc1nc2c(c(=O)n1-c1ccccc1)SCC2` (centres undefined): the cell count in assay [1] was determined as 330. Further, the inhibition is -1.4% (inactive) in assay [1], -51.5% (inactive) in assay [3], 7.35% (inactive) in assay [7] and 13.2% (inactive) in assay [8]. Further, the inhibition of aggregation in assay [2] is -6.6% (inactive). In addition, the values for the nuclei count in assay [2] and in assay [3] were 113% and 150%, respectively. Besides, the fluorescence slope in assay [4] was -0.523 (inactive). Also, the NADPH fluorescence slope in assay [5] is -7.6e-05 (inactive). In addition, the slope in assay [6] is 0.00467 (inactive).
Turning to `S=c1[nH]ncn1-c1ccccn1`, the cell count in assay [1] came to 681. Also, the inhibition in assay [1] was -11% (inactive); in assay [3] it was -40.7% (inactive); in assay [7] it was 1.29% (inactive); in assay [8], 8.61% (inactive). The inhibition of aggregation in assay [2] is -25.8% (inactive). Besides, the nuclei count in assay [2] was 114%; in assay [3], 109%. Further, the fluorescence slope in assay [4] was -0.41 (inactive). Moreover, the NADPH fluorescence slope in assay [5] was -3.7e-05 (inactive). In addition, the slope in assay [6] is 0.00408 (inactive).
With `COc1ccc(NC(=O)CN2CCN(CC(=O)Nc3cc(OC)cc(OC)c3)CC2)cc1`, the cell count in assay [1] was determined as 306. The inhibition is -3.6% (inactive) in assay [1], 4.7% (inactive) in assay [3], 13.3% (inactive) in assay [7] and 32.4% (inactive) in assay [8]. Besides, the inhibition of aggregation in assay [2] was 8% (inactive). The nuclei count in assay [2] stood at 89.1%; in assay [3], 84.6%. Also, the fluorescence slope in assay [4] is -0.442 (inactive). Besides, the NADPH fluorescence slope in assay [5] is -0.000127 (inactive). Further, the slope in assay [6] is 0.00643 (inactive).
With `O=C(Oc1ccc2ccc(OC(=O)N3CCOCC3)cc2c1)N1CCOCC1`, the cell count in assay [1] worked out at 388. Besides, the inhibition in assay [1] is 6.8% (inactive); in assay [3], -7.5% (inactive); in assay [7], -2.44% (inactive); in assay [8], -16.2% (inactive). Moreover, the inhibition of aggregation in assay [2] was -8.9% (inactive). Also, the values for the nuclei count in assay [2] and in assay [3] were 107% and 111%, respectively. In assay [4], the fluorescence slope was -0.238 (inactive). In addition, in assay [5], the NADPH fluorescence slope was -1.6e-05 (inactive). In addition, in assay [6], the slope is 0.00539 (inactive).
In the case of `CCOC(=O)Cn1nc(-c2ccc(C)cc2)ccc1=O`, in assay [1], the cell count came to 534. Also, the inhibition in assay [1] was -21% (inactive); in assay [3], -42.9% (inactive); in assay [7], -9.24% (inactive); in assay [8] it was -5.48% (inactive). Also, the inhibition of aggregation in assay [2] is 31% (inactive). For the same compound, the nuclei count in assay [2] is 121%; in assay [3] it was 108%. For the same compound, in assay [4], the fluorescence slope was -0.393 (inactive). Besides, the NADPH fluorescence slope in assay [5] is -0.000149 (inactive). In addition, the slope in assay [6] is 0.00747 (inactive).
As for `O=C(Nc1ccc2c(c1)OCCO2)C1CCCN1S(=O)(=O)c1cccc2cccnc12` (centres undefined), in assay [1], the cell count worked out at 743. In addition, the inhibition in assay [1] is 4.4% (inactive); in assay [3], -42.2% (inactive); in assay [7], 3.98% (inactive); in assay [8], 22.9% (inactive). Further, the inhibition of aggregation in assay [2] is 4.5% (inactive). Also, the nuclei count worked out at 128% in assay [2] and 106% in assay [3]. Also, the fluorescence slope in assay [4] is -0.537 (inactive). The NADPH fluorescence slope in assay [5] is -4.4e-05 (inactive). Besides, the slope in assay [6] is 0.00567 (inactive).
`COc1ccc(CCNC(=O)CSCc2n[nH]c(=O)[nH]2)cc1OC`: the cell count in assay [1] amounted to 330. Besides, the inhibition in assay [1] was 1.6% (inactive); in assay [3], -97.5% (inactive); in assay [7], 19.2% (inactive); in assay [8], 24.3% (inactive). Besides, the inhibition of aggregation in assay [2] is -15.4% (inactive). Besides, the figures for the nuclei count in assay [2] and in assay [3] were 99.5% and 131%, respectively. For the same compound, the fluorescence slope in assay [4] is -0.476 (inactive). Moreover, the NADPH fluorescence slope in assay [5] is -3.9e-05 (inactive). Also, the slope in assay [6] was 0.00502 (inactive).
In the case of `Cc1cc2c(cc1C)C(=O)NC(C)(C)C2`, the cell count in assay [1] was 417. In addition, the inhibition was -1.1% (inactive) in assay [1], -20.1% (inactive) in assay [3], -1.09% (inactive) in assay [7] and 0.395% (inactive) in assay [8]. For the same compound, the inhibition of aggregation in assay [2] was -12.1% (inactive). Besides, the nuclei count is 108% in assay [2] and 120% in assay [3]. Further, in assay [4], the fluorescence slope was -0.375 (inactive). Moreover, in assay [5], the NADPH fluorescence slope is 6.6e-05 (inactive). The slope in assay [6] is 0.01 (inactive).
Turning to `C=C(C)Cn1c(N2CCN(CC)CC2)nc2c1c(=O)[nH]c(=O)n2C`, the cell count in assay [1] is 441. The inhibition is 14% (inactive) in assay [1], 12.3% (inactive) in assay [3], 2.55% (inactive) in assay [7] and 25.8% (inactive) in assay [8]. Also, the inhibition of aggregation in assay [2] is -6.4% (inactive). For the same compound, the results for the nuclei count in assay [2] and in assay [3] were 81.9% and 104%, respectively. The fluorescence slope in assay [4] is -0.528 (inactive). Also, the NADPH fluorescence slope in assay [5] is -1.8e-05 (inactive). In assay [6], the slope was 0.00582 (inactive).
Turning to `Cc1cc(=O)[nH]c(=S)n1-c1ccccc1`, the cell count in assay [1] was 656. The inhibition in assay [1] is 7.7% (inactive); in assay [3], 23.3% (inactive); in assay [7], 15.3% (inactive); in assay [8], 23.5% (inactive). Also, the inhibition of aggregation in assay [2] was 5.6% (inactive). In addition, the nuclei count in assay [2] and in assay [3] was 103% throughout. The fluorescence slope in assay [4] is -0.564 (inactive). Also, the NADPH fluorescence slope in assay [5] is -3e-05 (inactive). Also, the slope in assay [6] is 0.00585 (inactive).
`COc1ccccc1CC(=O)NCc1ccc2c(c1)OCO2`: the cell count in assay [1] stood at 372. Further, the inhibition is -0.6% (inactive) in assay [1], -81% (inactive) in assay [3], 7.81% (inactive) in assay [7] and -10.6% (inactive) in assay [8]. Also, the inhibition of aggregation in assay [2] is -2.1% (inactive). The nuclei count in assay [2] was found to be 101%; in assay [3] it was 114%. The fluorescence slope in assay [4] was -0.392 (inactive). Further, the NADPH fluorescence slope in assay [5] was -5.4e-05 (inactive). In assay [6], the slope was 0.00532 (inactive).
As for `CC(NS(=O)(=O)c1ccc(F)cc1)C(c1cccs1)N1CCN(C)CC1` (centres undefined), in assay [1], the cell count is 390. Further, the inhibition was -3.7% (inactive) in assay [1], -0.8% (inactive) in assay [3], 0.176% (inactive) in assay [7] and 33% (inactive) in assay [8]. The inhibition of aggregation in assay [2] is -11.1% (inactive). The nuclei count in assay [2] was found to be 104%; in assay [3], 105%. For the same compound, the fluorescence slope in assay [4] was -0.38 (inactive). Also, the NADPH fluorescence slope in assay [5] is -5.1e-05 (inactive). In addition, the slope in assay [6] was 0.00473 (inactive).
